Bioassay records: PubChem, NMMLSC
Anthrax LF inh2: blocks Bacillus anthracis lethal factor protease; 360,000 tested, 0.12% active; multiplex microsphere protease cleavage assay, LF; P15917; AID 588501; inhibition, % at 10 µM; further: plate controls were buffer without enzyme for full effect and enzyme alone for no effect
Bead autofluor: compound fluorescence in toxin protease inhibitor counterscreen; compound autofluorescence counterscreen, microsphere flow cytometry; stronger effect = higher value; fluorescence intensity (test concentration not listed); 360,000 tested, 3.1% active; AID 624483; in the data active means fluorescence intensity above about 16000; inconclusive means no clear call, values can overlap the other calls
BoNT-A LC inh2: blocks Botulinum neurotoxin A light chain protease; multiplex microsphere protease substrate cleavage, flow cytometry; inhibition, % at 10 µM; 360,000 tested, 0.17% active; further: plate controls were buffer without enzyme for full effect and enzyme alone for no effect
BoNT-F LC inh: BoNT F light chain protease inhibition; Multiplex microsphere protease cleavage assay, flow cytometry; inhibition, % at 10 µM; 360,000 tested, 0.22% active; AID 588497; in the data active means inhibition above about 35%, passing the limit was not always enough; inconclusive means no clear call, values can overlap the other calls; further: plate controls were buffer without enzyme for full effect and enzyme alone for no effect
An asterisk follows results filed as active; ? = inconclusive. Only some compounds are listed: those with a hit (about 3.5% of all), similar ones and a draw of the others. Unless noted, no stated cut-off is given here; in the data, active means inhibition above about 30%; inconclusive means no clear call, values can overlap the other calls; inactive means below that.

SMILES | Anthrax LF inh2 | Bead autofluor | BoNT-A LC inh2 | BoNT-F LC inh
Cc1ccccc1-n1ncc2c1CC(C)(C)CC2NC(=O)CCCN1CCCC1=O (stereo not given) | 7 | 5559 | 0 | 6
COCC(=O)Nc1nc2n(n1)C(c1ccc(OC)cc1)CC(c1ccc(OC)cc1)N2 (stereo not given) | -11 | 21259* | ? | 7
Cc1noc(NS(=O)(=O)c2ccc(NC(=O)CSc3nnc(-c4ccccc4)n3C3CCCCC3)cc2)c1C | -4 | 22405* | -1 | 0
FC(F)C(F)(F)C1=CC(c2ccccc2)=NCCN1 | -3 | 2658 | 0 | -2
CCCCn1c(O)c(C(CC)=NCCCN(C)C)c(=O)[nH]c1=O | 0 | 16159* | 1 | 3
COc1cc(CO)c(OC)c([N+](=O)[O-])c1 | -1 | 4087 | 0 | 2
CCCS(=O)(=O)N1CCCC(C(=O)Oc2ccc(C)c(C)c2)C1 (stereo not given) | 1 | 4143 | -2 | ?
O=C(COC(=O)C1(c2ccc(F)cc2)CCCC1)NC1CC1 | 1 | 17844* | -3 | -3
CC(=O)NC(=S)Nc1ccc(NC(=O)COc2ccc(Cl)cc2Cl)cc1 | -4 | 4217 | 0 | -2
CC1CC2(CC(C)(C(=O)CSc3nc4ccccc4s3)OC2=O)C(=O)O1 (stereo not given) | 0 | 23789* | -3 | -3
CCc1nnc(NC(=O)CSc2nnc(-c3ccco3)n2C)s1 | -4 | 21882* | 1 | 1
CC(=O)N1c2ccccc2Oc2cc3ccccc3cc21 | -5 | 6722 | 1 | -7
Cc1nnc2n(c1=O)C(CS(=O)(=O)c1ccccc1)CS2 (stereo not given) | -6 | 21322* | ? | 0
CCc1nnc(NC(=O)c2ccc(C)o2)s1 | 1 | 5485 | 0 | 4
COc1cccc(-c2[nH]nc3c2C(c2ccsc2)C(C#N)=C(N)O3)c1 (stereo not given) | 1 | 22773* | 2 | 0
O=C1C=CC(c2c[nH]c3ccccc23)CC1 (stereo not given) | -1 | 4388 | -1 | -3
COc1ccc(-c2c(C)nn3c(N4CCN(Cc5ccccc5)CC4)cc(C)nc23)cc1OC | 8 | 6083 | 0 | -6
CC1=C(C)[N+](=O)C2CCCCC2N1[O-] (stereo not given) | -5 | 17133* | ? | -7
O=C1C=C(/C=C/c2ccccc2)C[C@@H](c2ccc3c(c2)OCO3)C1 | 0 | 2667 | 1 | 4
COC(=O)c1c(C)oc2ccc(OC(=O)c3cccs3)cc12 | -4 | ? | -1 | 5
CC(C)(C)NC(=O)CN(Cc1cccs1)C(=O)CN1C(=O)C(=O)c2ccccc21 | -4 | 3311 | 0 | 5
CCOC(=O)c1sc(=S)n(-c2ccccc2Cl)c1SC | -1 | 6821 | 2 | 5
O=C(Nc1ccccc1NC(=O)c1ccco1)c1ccco1 | -2 | 22408* | 0 | 1
Cc1ccccc1C(=O)Oc1ccc(Br)cc1C(=S)N1CCCC1 | -2 | 22492* | ? | -2
COc1ccc(C(C)(C)C)cc1NC(=O)COC(=O)CN1C(=O)NC2(CCCCC2C)C1=O (stereo not given) | 0 | 3547 | 0 | -4
SMILES | Anthrax LF inh2 | Bead autofluor | BoNT-A LC inh2 | BoNT-F LC inh
Cc1cccc(NC(=O)c2cc(-c3cc(C)ccc3O)n[nH]2)c1 | 1 | 3054 | -4 | 6
O=C(NCCc1ccncc1)C(F)(F)F | 0 | 24347* | -1 | 0
COc1ccc(-c2cnn3c(N)c(S(=O)(=O)C(C)(C)C)cnc23)cc1 | -10 | 21645* | ? | 0
Cn1c(=O)cc(SCC(=O)Nc2ccc3c(c2)OCO3)c2ccccc21 | 1 | 3610 | 0 | -3
COc1ccccc1NC(=O)c1nnn(Cc2ccccc2)c1NC(C)=O | -4 | 24511* | -3 | -5
CC(CN1CCOCC1)OC(=O)/C=C/c1ccccc1 (stereo not given) | -2 | 3444 | -1 | -2
CC(C)CN1CC(Br)C(=O)NC1=O (stereo not given) | -4 | 2906 | 0 | 4
CC(C)c1cccc(C(C)C)c1NC(=O)CCN1C(=O)NC2(CCCC2)C1=O | -4 | 2969 | 0 | 5
COc1ccc(C(=O)NC(CCSC)C(=O)N2CCCCCC2)cc1 (stereo not given) | -1 | 4281 | 0 | 5
COCc1cccc(-c2csc(C(C)(NC(C)=O)c3ccccc3)n2)c1 (stereo not given) | -1 | 3664 | 0 | 0
OCC(CO)(CO)N=Cc1c(O)ccc2ccccc12 | 0 | 16546* | 0 | 2
CCC(NS(=O)(=O)c1ccc(C)cc1)C(=O)O (stereo not given) | -1 | 21879* | 1 | 1
Cc1cc(C(=O)CSc2n[nH]c(N)n2)c(C)n1-c1ccccc1 | -1 | 16214* | 1 | 3
Cc1cc(S(=O)(=O)N2CCCOC2CNC(=O)C(=O)NCCCN2CCOCC2)ccc1F (stereo not given) | 1 | 5451 | 0 | 7
CC1(C)CC(=O)C=C(C#CC2(O)CCCCC2)C1 | -12 | 3702 | 0 | -4
CCCn1c(CN(Cc2ccccc2)Cc2ccccc2)nc2c1c(=O)n(C)c(=O)n2C | -3 | 5821 | 0 | -1
CCc1nc2ccc(C(=O)NCCCN3CCCC3=O)cn2c1N(CC)CCOC | -1 | 3770 | 0 | -3
O=C(Nc1ccccc1)/C(=C/c1ccc(F)cc1)NC(=O)c1ccco1 | -1 | 3519 | 3 | -4
Cc1sc2nc(C3CC3)nc(SCC(=O)N3CC(=O)Nc4ccccc43)c2c1C | 1 | 10986 | 0 | -8
COCCn1c(SCC(=O)N2CCC(C)CC2)nc2ccccc2c1=O | 0 | 7929 | 0 | 3
CCc1nn(CCCC(=O)NC2CCCCC2C)c(=O)c2cc3occc3n12 (stereo not given) | 6 | 4056 | 0 | 1
COc1cccc(NC(=O)N(CCCN2CCOCC2)C(C)c2cc3ccccc3o2)c1 (stereo not given) | 1 | 21426* | 3 | 4
CCCCNc1oc(-c2ccc(OC)cc2)nc1S(=O)(=O)c1ccccc1 | -1 | 21088* | -1 | -2
CCc1c(C)sc(NC(=S)N2CCN(C(=O)C3CCCO3)CC2)c1C(=O)OC (stereo not given) | -43 | 51235* | -162 | -286
COc1ccccc1N1CCN(S(=O)(=O)c2ccccc2)CC1 | -8 | 19619* | 3 | 2
SMILES | Anthrax LF inh2 | Bead autofluor | BoNT-A LC inh2 | BoNT-F LC inh
O=C(CCCc1ccccc1)NCc1cccnc1 | 0 | 24595* | -1 | -3
CC(C)C(=O)c1cc2c(cc1NC(=O)c1cccs1)OCCO2 | -4 | 23207* | -2 | -4
COc1ccccc1C(CNC(=O)C1CC(=O)N(Cc2ccc(C)cc2)C1)N1CCCC1 (stereo not given) | 0 | 7807 | -3 | 4
COc1cccc(-c2cccc3c2NC(=O)C3(C)Cc2ccccc2F)c1 (stereo not given) | -4 | 2948 | 0 | -5
CCOC(=O)c1c(NC(C)=O)sc2c1CCCNC2=O | -6 | 3473 | 1 | -20
CC(C)(C)S(=O)(=O)c1cnc2c(-c3ccc(F)cc3)cnn2c1N | 1 | 21191* | ? | -1
O=c1[nH]cc(S(=O)(=O)N2CCN(c3ccc(F)cc3)CC2)c(=O)[nH]1 | -8 | 3393 | 0 | 0
O=c1ncccn1C1OC(CO)C(O)C1O (stereo not given) | 2 | 5378 | 0 | 8
COc1ccc(Cl)cc1NC(=S)NCc1ccco1 | 0 | 23985* | -2 | -3
CC1CCCCN1C(=O)CSc1nc2cc3c(cc2c(=O)n1Cc1ccc2c(c1)OCO2)OCO3 (stereo not given) | 1 | 21942* | ? | 1
COc1cccc(-c2nnc3n2N=C(C(C)(C)C)CS3)c1 | 2 | 23357* | 0 | -2
